Results filed as inconclusive are left out. Active and inactive are the calls of the source. Calls come from the whole dose curve; as a rule, active = well fitted curve in the direction sought with a large enough effect; inconclusive = small, poorly fitted or top-dose-only effect, or another doubt; inactive = no such curve, though single readings can be large; an effect the other way counts as inactive or inconclusive.
Key:
[1] = Quantitative High-Throughput drug screen in 47 multiple myeloma cell lines against the NCATS MIPE library collection: JIM3_ECACC cell viability assay (AID 1918963; note: nearly all actives have a fitted effect of over 35% in size)
In short: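 CellTiter-Glo luminescence (ATP) after 48 h compound exposure, 37C/5% CO2; 500 cells/well; MIPE 4.0 approved/investigational drugs pinned in; DMSO = 100%, media only = 0% viability.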

[2] = Quantitative High-Throughput drug screen in 47 multiple myeloma cell lines against the NCATS MIPE library collection: JIM1_ECACC cell viability assay (AID 1918964)
In short: (§1)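 Primary qHTS used for cherry-picking: cells at 500/well, library compounds for 48 h (37C, 5% CO2), luminescent ATP assay.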

[3] = Quantitative High-Throughput drug screen in 47 multiple myeloma cell lines against the NCATS MIPE library collection: INA6_PLB cell viability assay (AID 1918965; note: nearly all actives have a fitted effect of over 55% in size)
In short: (§2)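 Myeloma cells (500 per well) were exposed to MIPE 4.0 compounds by pin transfer and incubated 48 hours at 37C, 5% CO2. Viability was read as ATP by CellTiter-Glo luminescence, normalised to DMSO (100%) and media-only (0%) wells.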

[4] = Quantitative High-Throughput drug screen in 47 multiple myeloma cell lines against the NCATS MIPE library collection: JJN3_DSMZ cell viability assay (AID 1918966; note: nearly all actives have a fitted effect of over 50% in size)
In short: as §1

[5] = Quantitative High-Throughput drug screen in 47 multiple myeloma cell lines against the NCATS MIPE library collection: H1112_PLB cell viability assay (AID 1918967; note: nearly all actives have a fitted effect of over 30% in size)
In short: as §1

[6] = Quantitative High-Throughput drug screen in 47 multiple myeloma cell lines against the NCATS MIPE library collection: Karpas25_ECACC cell viability assay (AID 1918968; note: nearly all actives have a fitted effect of over 35% in size)
In short: as §1

[7] = Quantitative High-Throughput drug screen in 47 multiple myeloma cell lines against the NCATS MIPE library collection: KMS27_JCRB cell viability assay (AID 1918970); note: nearly all actives have a fitted effect of over 30% in size
In short: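 Myeloma cells (500 per well) were exposed to MIPE 4.0 compounds for 48 h at 37 °C, 5% CO2; viability was read as ATP luminescence with CellTiter-Glo, normalized to DMSO-only (100%) and media-only (0%) wells.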

[8] = Quantitative High-Throughput drug screen in 47 multiple myeloma cell lines against the NCATS MIPE library collection: KMS12BM_JCRB cell viability assay (AID 1918971); note: nearly all actives have a fitted effect of over 35% in size
In short: (§3)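 Viability readout: CellTiter-Glo luminescence following 5 min room-temperature incubation with reagent. Prior exposure: 48 h, 37C, humidified 5% CO2, 500 cells per well.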

[9] = Quantitative High-Throughput drug screen in 47 multiple myeloma cell lines against the NCATS MIPE library collection: KMS12PE_JCRB cell viability assay (AID 1918972); note: nearly all actives have a fitted effect of over 30% in size
In short: as §2

[10] = Quantitative High-Throughput drug screen in 47 multiple myeloma cell lines against the NCATS MIPE library collection: KMS20_JCRB cell viability assay (AID 1918973); note: nearly all actives have a fitted effect of over 45% in size
In short: as §1

[11] = Quantitative High-Throughput drug screen in 47 multiple myeloma cell lines against the NCATS MIPE library collection: KMS21BM_JCRB cell viability assay (AID 1918974); conditions: ATP luminescence, 48 h; viability: at 45.8 µM (top of the series) unless noted
In short: as §1

[12] = Quantitative High-Throughput drug screen in 47 multiple myeloma cell lines against the NCATS MIPE library collection: KMS26_JCRB cell viability assay (AID 1918975); note: nearly all actives have a fitted effect of over 45% in size
In short: as §3

[13] = Quantitative High-Throughput drug screen in 47 multiple myeloma cell lines against the NCATS MIPE library collection: MOLP8_DSMZ cell viability assay (AID 1918977); note: nearly all actives have a fitted effect of over 45% in size
In short: (§4)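 Myeloma cells (500/well) treated with MIPE 4.0 compounds for 48 h at 37 °C, 5% CO2. Viability read as ATP via CellTiter-Glo luminescence after 5 min at RT; DMSO-only wells = 100%, media-only = 0% viability.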

[14] = Quantitative High-Throughput drug screen in 47 multiple myeloma cell lines against the NCATS MIPE library collection: NCIH929_DSMZ cell viability assay (AID 1918978); note: nearly all actives have a fitted effect of over 35% in size
In short: as §4

[15] = Quantitative High-Throughput drug screen in 47 multiple myeloma cell lines against the NCATS MIPE library collection: MM1S_ATCC cell viability assay (AID 1918980); note: nearly all actives have a fitted effect of over 45% in size
In short: as §4

[16] = Quantitative High-Throughput drug screen in 47 multiple myeloma cell lines against the NCATS MIPE library collection: MM1R_ATCC cell viability assay (AID 1918981); note: nearly all actives have a fitted effect of over 35% in size
In short: as §4

[17] = Quantitative High-Throughput drug screen in 47 multiple myeloma cell lines against the NCATS MIPE library collection: LP1_DSMZ cell viability assay (AID 1918982); note: nearly all actives have a fitted effect of over 35% in size
In short: as §4

[18] = Quantitative High-Throughput drug screen in 47 multiple myeloma cell lines against the NCATS MIPE library collection: KMS28PE_JCRB cell viability assay (AID 1918983); note: nearly all actives have a fitted effect of over 35% in size
In short: as §4

[19] = Quantitative High-Throughput drug screen in 47 multiple myeloma cell lines against the NCATS MIPE library collection: MMM1_PLB cell viability assay (AID 1918976); note: nearly all actives have a fitted effect of over 35% in size
In short: as §4

[20] = Quantitative High-Throughput drug screen in 47 multiple myeloma cell lines against the NCATS MIPE library collection: OCIMY1_PLB cell viability assay (AID 1918979); note: nearly all actives have a fitted effect of over 35% in size
In short: as §4
Potency is the fitted concentration of half-maximal effect.

## CC(=O)c1c(C)c2cnc(Nc3ccc(N4CCNCC4)cn3)nc2n(C2CCCC2)c1=O
[1]
  Potency: 18.7 µM (active)
[2]
  Potency: 5.9 µM (active)
[3]
  Potency: 18.7 µM (active)
[4]
  Potency: 23.5 µM (active)
[5]
  Potency: 23.5 µM (active)
[6]
  Potency: 11.8 µM (active)
[7]
  Potency: 26.4 µM (active)
[8]
  Potency: 0.833 µM (active)
[9]
  Potency: 23.5 µM (active)
[10]
  Potency: 7.43 µM (active)
[11]
  Potency: 14.8 µM (active)
[12]
  Potency: 18.7 µM (active)
[13]
  Potency: 18.7 µM (active)
[14]
  Potency: 20.9 µM (active)
[15]
  Potency: 20.9 µM (active)
[16]
  Potency: 14.8 µM (active)
[17]
  Potency: 5.9 µM (active)

## CC(C)[C@H](C(=O)Nc1ccc(C(=O)NO)cc1)c1ccccc1
[1]
  Potency: 1.48 µM (active)
[2]
  Potency: 0.332 µM (active)
[3]
  Potency: 0.235 µM (active)
[4]
  Potency: 0.662 µM (active)
[5]
  Potency: 1.05 µM (active)
[6]
  Potency: 0.418 µM (active)
[7]
  Potency: 2.09 µM (active)
[8]
  Potency: 0.526 µM (active)
[9]
  Potency: 0.526 µM (active)
[10]
  Potency: 0.833 µM (active)
[11]
  Potency: 0.105 µM (active)
[12]
  Potency: 3.32 µM (active)
[13]
  Potency: 0.526 µM (active)
[14]
  Potency: 0.526 µM (active)
[15]
  Potency: 0.662 µM (active)
[16]
  Potency: 0.526 µM (active)
[17]
  Potency: 0.743 µM (active)
[18]
  Potency: 0.833 µM (active)

## CC(C)c1ccc(Cn2ccc3c4c(N)nc(NC5CC5)nc4ccc32)cc1
[1]
  Potency: 0.148 µM (active)
[2]
  Potency: 1.87 µM (active)
[3]
  Potency: 1.48 µM (active)
[4]
  Potency: 8.33 µM (active)
[5]
  Potency: 9.35 µM (active)
[6]
  Potency: 5.9 µM (active)
[7]
  Potency: 0.372 µM (active)
[8]
  Potency: 7.43 µM (active)
[9]
  Potency: 0.833 µM (active)
[10]
  Potency: 3.72 µM (active)
[11]
  Potency: 1.32 µM (active)
[12]
  Potency: 10.5 µM (active)
[19]
  Potency: 16.6 µM (active)
[13]
  Potency: 13.2 µM (active)
[14]
  Potency: 13.2 µM (active)
[20]
  Potency: 14.8 µM (active)
[15]
  Potency: 10.5 µM (active)
[16]
  Potency: 9.35 µM (active)
[17]
  Potency: 4.69 µM (active)
[18]
  Potency: 9.35 µM (active)

## Cc1ccc(C(=O)Nc2cccc(C(F)(F)F)c2)cc1-c1ccc2nc(NCCN3CCOCC3)ncc2c1
[1]
  Potency: 13.2 µM (active)
[2]
  Potency: 1.05 µM (active)
[3]
  Potency: 3.32 µM (active)
[4]
  Potency: 16.6 µM (active)
[5]
  Potency: 14.8 µM (active)
[6]
  Potency: 5.26 µM (active)
[7]
  Potency: 2.96 µM (active)
[8]
  Potency: 8.33 µM (active)
[9]
  Potency: 2.64 µM (active)
[10]
  Potency: 1.66 µM (active)
[11]
  Potency: 1.66 µM (active)
[19]
  Potency: 14.8 µM (active)
[13]
  Potency: 3.32 µM (active)
[14]
  Potency: 5.26 µM (active)
[20]
  Potency: 18.7 µM (active)
[15]
  Potency: 16.6 µM (active)
[16]
  Potency: 14.8 µM (active)
[17]
  Potency: 18.7 µM (active)
[18]
  Potency: 14.8 µM (active)

## Nc1cc(C(F)(F)F)c(-c2cc(N3CCOCC3)nc(N3CCOCC3)n2)cn1
[1]
  Potency: 0.743 µM (active)
[2]
  Potency: 0.0469 µM (active)
[3]
  Potency: 1.32 µM (active)
[4]
  Potency: 3.72 µM (active)
[5]
  Potency: 0.743 µM (active)
[6]
  Potency: 0.743 µM (active)
[7]
  Potency: 0.209 µM (active)
[8]
  Potency: 1.05 µM (active)
[9]
  Potency: 0.418 µM (active)
[10]
  Potency: 1.18 µM (active)
[11]
  Potency: 0.418 µM (active)
[19]
  Potency: 0.526 µM (active)
[13]
  Potency: 1.05 µM (active)
[14]
  Potency: 0.209 µM (active)
[15]
  Potency: 0.235 µM (active)
[16]
  Potency: 1.18 µM (active)

## COc1ccc(OC)c(-c2nnc3ccc(-c4ccc(OC)c(O[C@@H]5CCOC5)c4)nn23)c1
[1]
  Potency: 8.33 µM (active)
[2]
  Potency: 8.33 µM (active)
[3]
  Potency: 5.9 µM (active)
[4]
  Potency: 16.6 µM (active)
[5]
  Potency: 13.2 µM (active)
[6]
  Potency: 6.62 µM (active)
[7]
  Potency: 8.33 µM (active)
[8]
  Potency: 10.5 µM (active)
[9]
  Potency: 7.43 µM (active)
[10]
  Potency: 5.26 µM (active)
[11]
  Potency: 7.43 µM (active)
[12]
  Potency: 20.9 µM (active)
[19]
  Potency: 11.8 µM (active)
[13]
  Potency: 9.35 µM (active)
[14]
  Potency: 9.35 µM (active)
[15]
  Potency: 7.43 µM (active)
[16]
  Potency: 8.33 µM (active)
[17]
  Potency: 14.8 µM (active)
[18]
  Potency: 14.8 µM (active)

## O=C(CCCCCCNC(=O)c1cnc(N(c2ccccc2)c2ccccc2)nc1)NO
[1]
  Potency: 16.6 µM (active)
[2]
  Potency: 4.69 µM (active)
[3]
  Potency: 2.64 µM (active)
[4]
  Potency: 4.18 µM (active)
[5]
  Potency: 13.2 µM (active)
[6]
  Potency: 4.18 µM (active)
[7]
  Potency: 5.26 µM (active)
[8]
  Potency: 2.96 µM (active)
[9]
  Potency: 5.9 µM (active)
[10]
  Potency: 8.33 µM (active)
[12]
  Potency: 5.26 µM (active)
[19]
  Potency: 5.26 µM (active)
[13]
  Potency: 4.18 µM (active)
[14]
  Potency: 5.9 µM (active)
[20]
  Potency: 13.2 µM (active)
[15]
  Potency: 6.62 µM (active)
[16]
  Potency: 3.72 µM (active)
[17]
  Potency: 5.9 µM (active)
[18]
  Potency: 7.43 µM (active)

## O=C(CCCCCCC(=O)Nc1ccc([C@H]2O[C@@H](CSc3nc(-c4ccccc4)c(-c4ccccc4)o3)C[C@@H](c3ccc(CO)cc3)O2)cc1)NO
[1]
  Potency: 23.5 µM (active)
[2]
  Potency: inactive
[3]
  Potency: 5.26 µM (active)
[4]
  Potency: 13.2 µM (active)
[5]
  Potency: 13.2 µM (active)
[6]
  Potency: 9.35 µM (active)
[7]
  Potency: inactive
[8]
  Potency: 11.8 µM (active)
[9]
  Potency: inactive
[10]
  Potency: 6.62 µM (active)
[12]
  Potency: 23.5 µM (active)
[19]
  Potency: 13.2 µM (active)
[13]
  Potency: 14.8 µM (active)
[14]
  Potency: 9.35 µM (active)
[20]
  Potency: 18.7 µM (active)
[15]
  Potency: 9.35 µM (active)
[16]
  Potency: 16.6 µM (active)
[17]
  Potency: 11.8 µM (active)
[18]
  Potency: 16.6 µM (active)
